# Assay outcomes as filed in PubChem.
# CYP2C9 activ – human CYP2C9 activators, primary screen, biochemical, luminescence | recombinant CYP2C9, luciferin-H conversion; active compounds read high; factor 1 = untreated enzyme, 0 = blocked | 96,000 tested, 1.4% active | activation factor at 5 µM | AID 1024, 2008;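 active means activation factor of 2 or more for CYP2C9 at a 5 µM dose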;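 further: 0 = sulfaphenazole-blocked wells and 1 = vehicle-only wells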
# Target sequence (P11712 whole entry, looked up): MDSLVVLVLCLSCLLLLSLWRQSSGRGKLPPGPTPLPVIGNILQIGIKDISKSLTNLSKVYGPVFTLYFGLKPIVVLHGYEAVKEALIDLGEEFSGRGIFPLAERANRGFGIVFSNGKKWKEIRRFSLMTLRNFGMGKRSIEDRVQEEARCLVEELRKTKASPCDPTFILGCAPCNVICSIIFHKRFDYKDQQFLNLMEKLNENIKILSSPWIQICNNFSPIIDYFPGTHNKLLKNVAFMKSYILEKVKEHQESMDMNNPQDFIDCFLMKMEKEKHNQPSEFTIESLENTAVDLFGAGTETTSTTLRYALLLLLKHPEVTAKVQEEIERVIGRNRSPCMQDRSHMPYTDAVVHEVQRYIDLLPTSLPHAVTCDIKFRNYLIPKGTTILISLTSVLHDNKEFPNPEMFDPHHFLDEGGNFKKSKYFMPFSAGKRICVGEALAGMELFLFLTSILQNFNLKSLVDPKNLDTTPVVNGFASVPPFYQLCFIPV
# CYP2C19 inhib – blockers of cytochrome P450 2C19 activity – biochemical, luminescence, ADME assay, primary screen; P33261; CYP2C19 Supersomes, luciferin-H EGE luminescence, 30 min; inhibition, % at 5 µM; 96,000 tested, 21% active;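 active means CYP2C19 inhibition above a set limit at 5 µM in the primary screen, cut at about 50% in these data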;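 further: plate controls were negative control wells for no effect and 2.5 mM tranylcypromine positive control for full effect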
# Mac1 fbg inh – inhibitors of CD11b/CD18 adhesion to fibrinogen, primary screen, K562 cells, luminescence; 93,000 tested, 0.54% active; ATPlite luminescence; Mn2+ added to activate the integrin; inhibition, % at 10 µM; Integrin beta-2 (Homo sapiens) + Integrin alpha-M (Homo sapiens), P05107+P11215; AID 1497, 2009;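 active means primary inhibition of 50% or more at 10 µM, then 40% or more on retest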
# CD11b adhes enh – enhancers of CD11b/CD18 adhesion to fibrinogen, primary screen, K562 cells, luminescence; Integrin beta-2 (Homo sapiens) + Integrin alpha-M (Homo sapiens), P05107+P11215; ATPlite luminescence; activation, % at 10 µM; 93,000 tested, 0.07% active;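 active means 10 µM primary screen giving 50% or more activity, confirmed by 40% or more on retest at that dose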
# CYP2C9 inh – blockers of cytochrome P450 2C9 activity – biochemical, luminescence, ADME assay, primary screen; CYP2C9 Supersomes, luciferin-H conversion; inhibition, % at 5 µM; 96,000 tested, 20% active; AID 777, 2007;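 active means blocking of liver enzyme CYP2C9 beyond about 50% at 5 µM, limit read from the data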
# CYP2C19 act – human CYP2C19 activators, primary screen, biochemical, luminescence. Cytochrome P450 2C19 (Homo sapiens), P33261. recombinant CYP2C19, luciferin-H EGE luminescence; active compounds read high; 0 = fully inhibited enzyme, 1 = untreated enzyme. activation factor at 5 µM. 96,000 tested, under 10 active. AID 1025, 2008;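 active means activation factor of at least 2 at 5 µM in the primary screen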;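 further: 0 = wells with 2.5 mM tranylcypromine and 1 = vehicle-only wells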
# * marks the source's active call; other numbers are inactive results; · = no result shown. Most compounds without a hit are left out; they make up all but 28% or so of the library.
SMILES,CYP2C9 activ,CYP2C19 inhib,Mac1 fbg inh,CD11b adhes enh,CYP2C9 inh,CYP2C19 act
C=CCOC(=O)C1=C(C)NC(SCC)=C(C#N)C1c1ccc(Cl)cc1 (stereo not drawn),0.1,53*,0,-8,86*,0.5
O=C(NCCCn1ccnc1)c1cc2c(s1)CCCCC2,0.3,93*,0,4,73*,0.1
CC(C)CSc1ncnc2c1oc1nc3c(cc12)COC(C)(C)C3,0.3,21,-1,-1,72*,0.8
COc1cccc(NC(=O)C(OC(=O)c2ccccc2NS(=O)(=O)c2cccs2)c2ccccc2)c1 (stereo not drawn),·,·,19,-3,·,·
O=C(Nc1cccc(Cl)c1)OCc1cncs1,0.1,99*,-1,0,87*,0
COC(=O)C(CC(C)C)NC(=O)c1ccc([N+](=O)[O-])c(C)c1 (stereo not drawn),1.1,11,·,·,-6,0.9
CCCOC(=O)Nc1ccc(N2CCCCC2)cc1,1.2,-8,5,-6,-20,1.1
CN1CCN(/N=C/c2nc(-c3ccccc3Cl)n3ccccc23)CC1,·,·,1,0,·,·
CC1CCCC(NC(=O)CCn2c(=O)oc3ccccc32)C1C (stereo not drawn),2*,43,·,·,-101,0.6
Cc1ccc(C(=O)NCCc2nnc3ccc(SCC(=O)Nc4c(C)cc(C)cc4C)nn23)cc1,·,·,-16,9,·,·
Cc1cc(C(=O)CSc2nnnn2C)c(C)n1CCc1ccc(Cl)cc1,0.9,22,1,-4,9,0.8
O=C(NC1CCS(=O)(=O)C1)C12CC3CC(CC(C3)C1)C2 (stereo not drawn),1.1,0,-6,14,-5,1
CCc1ccc(N(CC(=O)NC)S(C)(=O)=O)cc1,1,14,1,4,-2,0.9
Clc1ccc(OCc2nc(-c3ccncc3)no2)c(Cl)c1,0.1,96*,4,7,95*,0
CCc1ccc(NC(=O)CCNS(=O)(=O)c2cccc3nsnc23)cc1,0.6,51*,14,-5,42,0.5
Cc1ccc(N(CN2C(=O)C3CC=CCC3C2=O)C(=O)c2ccco2)cc1Cl (stereo not drawn),0.4,45,-11,0,61*,0.5
Cc1ccc(N(CC(=O)NC2CCCC2)C(=O)c2c(C)noc2C)cc1C,0.7,18,·,·,29,0.8
CCCCOc1ccccc1NC(=O)Cn1c(-c2nonc2N)nc2ccccc21,0.3,33,14,8,70*,0.7
COCCn1c(SCC(=O)Nc2ccc(Cl)c(S(=O)(=O)N(C)C)c2)nc2ccccc21,0.1,27,14,-1,87*,0.7
Cc1ccc2c([N+](=O)[O-])c(C)ccc2n1,1,10,·,·,3,0.9
O=C(COC(=O)c1cccc2ccccc12)Nc1ncc(C(F)(F)F)cc1Cl,0.8,42,-47,-1,24,0.6
O=C(C1CCCN(S(=O)(=O)c2cccc3nsnc23)C1)N1CCN(c2ccccn2)CC1 (stereo not drawn),0.2,29,1,0,76*,0.7
CC1CCCCC12NC(=O)N(CC(=O)Nc1sc3c(c1C(N)=O)CCC3)C2=O (stereo not drawn),0.3,23,11,4,70*,0.8
